Screening data deposited in PubChem BioAssay by several laboratories.
Most compounds without a hit are left out; they make up all but 3.1% or so of the library.
TROY NFkB inh: inhibitors of TROY-dependent NF-kB signaling. Q293 LMP1-TROYcd NF-kB luciferase reporter, 4 h. inhibition, % at 10 µM. hit rate 0.98% among 360,000. AID 1347056;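 active means compounds whose plate-normalised and pattern-corrected inhibition of the luciferase reporter signal at the single screening dose is 50% or more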
EWS-Fli inh: inhibitors of EWS/Fli oncoprotein transcriptional activity | A673 NR0B1-luciferase reporter, viability-normalised | hit rate 0.67% among 350,000 | inhibition, % at 12.6 µM;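 active means mean inhibition of at least 50% after viability correction, with every replicate also passing that limit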;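 further: firefly luciferase signal divided by Alamar Blue viability fluorescence both relative to DMSO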
PAX8 inh HTS: inhibitors of PAX8 transcriptional activity in RMG-I cells; RMG-I TPO-luciferase reporter, SteadyGlo, 24 h; inhibition, % at 12.6 µM; hit rate 1.2% among 360,000; AID 652154;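 active means mean replicate inhibition at least 60% with every replicate also reaching 60%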;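 further: luciferase light reporting Pax8 driven TPO promoter activity; plate controls were median of neutral control wells for no effect and mitoxantrone controls for full effect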
TWEAK-Fn14 inh: inhibitors of TWEAK-Fn14 interaction signaling. TWEAK-stimulated Fn14 reporter cells, luciferase luminescence, 8 h. inhibition, % at 10 µM. hit rate 2% among 360,000; in the data active means inhibition above about 50%
LGR2 inh: blocks bursicon-induced cAMP signaling via Drosophila LGR2; HEK293 LGR2, CRE-luciferase, bursicon-stimulated, 4 h; inhibition, % at 9.99 µM; hit rate 0.35% among 380,000;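 active means drop in luminescence signal, shown as inhibition above about 50% in the replicate tests, limit read from the data, passing the limit was not always enough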;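 further: agonist challenge used bursicon conditioned medium at about half maximal strength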
LMP1 NFkB inh: Epstein-Barr LMP1 NF-kappaB reporter inhibition | LMP1-induced NF-kappaB luciferase reporter cells, luminescence | inhibition, % at 12.5 µM | hit rate 0.69% among 350,000 | AID 504558; in the data active means inhibition above about 41%;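 further: 0% = neutral control wells and 100% = reference inhibitor control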
Numbers without * were called inactive; ? = inconclusive; · = no result shown.

SMILES	TROY NFkB inh	EWS-Fli inh	PAX8 inh HTS	TWEAK-Fn14 inh	LGR2 inh	LMP1 NFkB inh
C[C@H](CO)N1C[C@H](C)[C@H](CN(C)C(=O)Nc2cccc3ccccc23)Oc2c(NS(=O)(=O)c3cccs3)cccc2C1=O	·	17	·	·	21	·
CCOc1ccc2nc(N/C(N)=N/C(=S)Nc3ccc(C)c(C)c3)nc(C)c2c1	5	-2	132*	20	9	1
Cc1ccc(S(=O)(=O)N(C)C[C@@H]2Oc3ccc(NC(=O)Nc4ccc(C(F)(F)F)cc4)cc3CC(=O)N([C@H](C)CO)C[C@@H]2C)cc1	·	?	97*	·	28	·
O=C(NC(=S)Nc1nc2ccccc2s1)c1ccco1	11	1	-39	29	-56	-21
C[C@@H]1CN([C@@H](C)CO)C(=O)c2cc(NS(=O)(=O)c3cn(C)cn3)ccc2O[C@@H](C)CCCCO[C@@H]1CN(C)C(=O)c1ccncc1	·	-1	14	·	10	·
O=c1oc2ccccc2cc1-c1ccc(O)cc1	-98	-48	-149	-70	·	-16
COc1ccc(NC(=O)N(C)C[C@@H]2Oc3ccc(NS(=O)(=O)c4ccc(F)cc4)cc3CC(=O)N([C@@H](C)CO)C[C@@H]2C)cc1	·	4	·	·	2	·
Cc1ccc(CCc2nnc(SCC(=O)Nc3cccc(Cl)c3)n2-c2ccccc2)o1	-11	14	91*	28	20	3
Oc1[nH]c2ccccc2c1N=Nc1ccccc1Cl	-26	-41	-122	-19	-67	-37
CC(C)CN(C(=O)CSc1nc(-c2ccccc2)cn1N)c1c(N)n(Cc2ccccc2)c(=O)[nH]c1=O	54*	-72	-21	43	16	-18
Cc1ccc(CCNC(=O)C2CCCN(S(C)(=O)=O)C2)cc1 (stereo not drawn)	-5	-7	-2	18	-8	0
Cc1cc(NCCCn2ccnc2)n2ncc(-c3ccccc3)c2n1	81*	·	·	99*	·	50*
CC(C)C(=O)Nc1ccc2c(c1)C(=O)N(C)[C@H]1CC[C@H](CC(=O)N[C@H](C)c3ccccc3)O[C@@H]1CO2	·	-10	-1	·	13	·
O=C(NC1CCCCC1)C(c1cccnc1)N(C(=O)CCl)c1cccc(Cl)c1 (stereo not drawn)	9	58*	29	44	-11	19
COc1ccc2[nH]c(-c3ccc(C)cc3)cc(=O)c2c1	42	·	·	75*	·	43*
N#C/C(=C\c1cccs1)C(=O)Nc1nccs1	2	-123	-205	53*	-18	-23
Nc1nonc1-n1nnc(C(=O)N/N=C/c2cccc(O)c2)c1CN1CCCC1	-29	2	-14	-14	14	6
O=C(COC(=O)c1ccccc1[N+](=O)[O-])c1ccc2c(c1)OCO2	78*	-18	-202	78*	85*	-14
Cc1ccc(C)c(OCc2nc(-c3cccnc3)no2)c1	-28	·	·	-39	·	-12
Fc1cccc(CN2C[C@@H]3N[C@H](C2)C3c2ccc(-c3cncnc3)cc2)c1 (stereo partly drawn)	·	23	8	·	-14	·
O=C1CCCn2cc(nn2)COC[C@H](Cc2ccccc2)N1	·	-10	-19	·	4	·
CC(C)(C)n1nc(-c2ccc(Cl)cc2)c2c(N)ncnc21	8	·	·	-54	·	42*
NNc1nc2sc3c(c2c(=O)n1Cc1ccccc1)CCC3	-5	-11	4	-21	-11	-9
COc1cc(C2CC(=O)Oc3cc(O)ccc32)cc(OC)c1OC (stereo not drawn)	-18	-5	-17	-21	-12	7
CCOC(=O)c1ccc(N2C(=O)C=CC2=O)cc1	0	·	·	1	·	67*
CCN(C(=O)CCN1C(=O)/C(=C/c2ccccc2)SC1=S)C1CCS(=O)(=O)C1 (stereo not drawn)	22	-6	55	35	59*	26
COC(=O)[C@@]12C[C@@H](CC(=O)N3CCN(C(=O)c4ccco4)CC3)C(=O)N(Cc3ccco3)C1=CCC(C)(C)C2	·	0	87*	·	-10	·
CC(C)CC#Cc1ccc2c(c1)O[C@H](CN(C)S(=O)(=O)c1cccc(F)c1)[C@H](C)CN([C@@H](C)CO)S2(=O)=O	·	44	·	·	2	·
CC(C)C(=O)N[C@H]1CCC2C3CC=C4C[C@@H](O)CC[C@]4(C)C3CC[C@@]21C (stereo partly drawn)	4	-12	13	-2	16	-2
